The panel holds about 83,000 compounds, 20% with a hit somewhere; the sample as a whole holds those more often.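 How to read the values: 0–100, growth inhibition (40 = 60% inhibited); 0, no net growth; -100 to 0, cell death (-40 = 40% of starting cells died; -100 = all dead).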 Values without a mark were called inactive. Activity calls are given as the source filed them. The calls were made as follows: active = growth percent below 10; inactive = the rest.
Experiments:
Experiment in all cases: NCI-60 one-dose screen, 48 h (100 = growth as untreated, 0 = no growth, -100 = all killed)
Details in all cases: 10 µM unless noted
[1] = test system: SK-MEL-2 melanoma
[2] = test system: EKVX NSCLC
[3] = test system: SN12C renal
[4] = test system: UO-31 renal
[5] = test system: TK-10 renal
[6] = test system: ACHN renal
[7] = test system: A498 renal
[8] = test system: CCRF-CEM leukemia
[9] = test system: MOLT-4 leukemia
[10] = test system: CAKI-1 renal

| SMILES | growth [1] | growth [2] | growth [3] | growth [4] | growth [5] | growth [6] | growth [7] | growth [8] | growth [9] | growth [10] |
| --- | --- | --- | --- | --- | --- | --- | --- | --- | --- | --- |
| N#Cc1cnn2c(-c3ccc(Cl)cc3)nc(NCCc3ccccc3)nc12 | 89.1% | 87.3% | 99.6% | 72.9% | 102% | 94.2% | 101% | 96.4% | 74.2% |  |
| Cc1[nH]c(-c2nc3ccccc3[nH]2)c(C)c1C(=O)N1CCc2sccc2C1 | 107% | 91.9% | 89.2% | 77.9% | 106% | 99.5% |  | 88.7% | 93.3% | 85.1% |
| Cc1ccc(S(=O)(=O)NN/C(N)=N\S(=O)(=O)c2cc(C)c(Cl)cc2SCc2ccccc2)cc1 | 86.9% | 107% | 101% | 77.9% | 130% | 93.6% | 91% | 74.1% | 61.3% |  |
| COc1ccc(-c2nnc(SCC(=O)NC3=NN=C(c4ccccc4)CS3)o2)cc1 | 103% | 101% | 99.8% | 88.1% | 106% | 99.6% | 86.4% | 90.8% | 83.9% |  |
| CO/C(=C1/NC(=O)C(Cc2ccc(O)c(Br)c2)N(C)C(=O)C(C)NC(=O)CCC/C=C(\C)CCC(C)OC1=O)c1ccccc1 (stereo not given) | -100% (active) | -25.3% (active) | 6.56% (active) | -84.9% (active) | -83.2% (active) | -34.7% (active) | -63.7% (active) | 0.832% (active) | -12.2% (active) |  |
| CCOC(=O)c1cnn2c(-c3ccc(Cl)cc3)nc(NCc3ccccc3)nc12 | 91% | 68.7% | 31.2% | 59.9% | 71.3% | 13.7% | 31.5% | 66.9% | 64.9% |  |
| NS(=O)(=O)c1cnccc1-n1ccc(=O)c(S(N)(=O)=O)c1 | 81.1% | 90.3% | 92.6% | 68.6% | 83.8% | 93.6% | 85.4% | 88.5% | 76.9% |  |
| Nc1ccc(-c2cc3c(Nc4ccc(OCc5cccc(F)c5)c(Cl)c4)ncnc3s2)cc1 | 25.3% | 21.5% | 48.4% | 19.6% | 32.5% | 29.6% | 39.3% | 24% | 30% |  |
| Cl.Fc1c[c-]c(-c2ccccn2)c(F)c1.[Pt].c1ccc([PH+](c2ccccc2)c2ccccc2[PH+](c2ccccc2)c2ccccc2)cc1 | -82.1% (active) | -94.8% (active) | -81.3% (active) | -98.8% (active) | -87.2% (active) | -100% (active) |  | -43.6% (active) | -28.3% (active) | -90.5% (active) |
| Cc1ccc(S(=O)(=O)N(CC[C@@H]2C[C@H]2c2cc3ccccc3o2)C(=O)NC2CCCCC2)cc1 | 101% | 101% | 100% | 75.9% | 106% | 96.9% |  | 118% | 94.7% | 80.1% |
| NS(=O)(=O)c1cn(-c2ncnc3nc[nH]c23)ccc1=O | 95.4% | 97.8% | 92.4% | 78.2% | 94.5% | 99.2% | 89.1% | 94.1% | 99.5% |  |
| O=[N+]([O-])c1ccc(-c2cc3c(Nc4ccc(OCc5cccc(Cl)c5)c(Cl)c4)ncnc3s2)cc1 | 79.4% | 68.4% | 85.1% | 59.9% | 70.1% | 63.3% | 72.3% | 52.2% | 47.5% |  |
| O=S(=O)(Cc1ccccc1)c1nc2ccccc2s1 | 57.7% | 99.3% | 35.5% | 49.9% | 98% |  | 111% | 15.4% | 14.1% |  |
| CCN(CC)CCOc1ccc(/C(=C(\C)c2ccc(OC)c(F)c2)c2ccc(Cl)cc2)cc1 | 95.9% | 96.5% | 83.5% | 75.6% | 82.6% |  | 102% | 60.2% | 70.8% | 67.2% |
